Measured values taken from PubChem BioAssay (Tox21).
Inconclusive results are not listed. The source made the active and inactive calls. Unless noted, calls come from the whole dose curve; as a rule, active = well fitted curve in the direction sought with a large enough effect in the repeat runs; inconclusive = weak or mixed curves; inactive = no such curve, though single readings can be large; an effect the other way counts as inactive or inconclusive.

Legend:
[1] = qHTS assay to identify small molecule agonists of the peroxisome proliferator-activated receptor delta (PPARd) signaling pathway - cell viability counter screen (AID 743211); note: nearly all actives have a fitted effect of over 55% in size
In short: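 In the same wells used for beta-lactamase reporter measurement, cytotoxicity is scored by CellTiter-Glo. HEK293H PPARd-bla cells receive compound for 17 h at 37C following a 5 h settling period.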

[2] = target: Peroxisome proliferator-activated receptor delta (Homo sapiens) (UniProt Q03181); assay: qHTS assay to identify small molecule agonists of the peroxisome proliferator-activated receptor delta (PPARd) signaling pathway (AID 743212; calls by dose curve;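 note: HEK293H cells with PPARd UAS beta-lactamase reporter GeneBLAzer system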)
In short: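 Beta-lactamase reporter read by fluorescence (LiveBLAzer B/G FRET, 2 h, room temperature). Test agents, in DMSO, incubated at 37 C with PPARd-bla HEK293H cells.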

[3] = qHTS assay to identify small molecule antagonists of the peroxisome proliferator-activated receptor delta (PPARd) signaling pathway - cell viability counter screen (AID 743213); note: nearly all actives have a fitted effect of over 50% in size
In short: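 Cytotoxicity counter screen: CellTiter-Glo luminescence read 30 min after addition, in the same wells as the reporter assay. There, PPARd UAS-bla HEK293H cells (3000/well) were treated 17 h at 37 C with compound and 300 nM L165041.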

[4] = target: Bile acid receptor (Homo sapiens) (UniProt Q96RI1); assay: qHTS assay to identify small molecule antagonists of the farnesoid-X-receptor (FXR) signaling pathway (AID 743217; active = well fitted inhibition curve with a large enough effect in the signal ratio in the repeat runs, not every such curve was filed as active; the % refers to the signal ratio)
In short: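 Antagonist mode: chenodeoxycholic acid at 50 uM final stimulates a UAS-driven beta-lactamase reporter in HEK 293T FXR-bla cells during 16 h, 37C compound exposure. Read-out is FRET substrate fluorescence after 2 h at room temperature.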

[5] = qHTS assay to identify small molecule agonists of the farnesoid-X-receptor (FXR) signaling pathway - cell viability counter screen (AID 743218); note: nearly all actives have a fitted effect of over 45% in size
In short: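 Viability counter screen in the same wells: CellTiter-Glo luminescence, 30 min room-temperature incubation, measured after the beta-lactamase read. Cells were GeneBLAzer FXR-UAS-bla HEK 293T, compound-treated 16 h at 37C.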

[6] = target: Bile acid receptor (Homo sapiens) (UniProt Q96RI1); assay: qHTS assay to identify small molecule agonists of the farnesoid-X-receptor (FXR) signaling pathway (AID 743220; active = well fitted activation curve with a large enough effect in the signal ratio in the repeat runs, not every such curve was filed as active; the % refers to the signal ratio)
In short: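 FXR-UAS-bla HEK 293T cells carrying a UAS-driven beta-lactamase reporter were plated for 5 h at 37C/5% CO2, then exposed to DMSO-dissolved Tox21 10K compounds for 16 h at 37C. A LiveBLAzer B/G FRET substrate was loaded for 2 h at room temperature before fluorescence reading.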

[7] = qHTS assay to identify small molecule antagonists of the farnesoid-X-receptor (FXR) signaling pathway - cell viability counter screen (AID 743221; active = well fitted cell-killing curve with a large enough effect in the repeat runs, not every such curve was filed as active; note: nearly all actives have a fitted effect of over 50% in size)
In short: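 Here viability was scored by luminescence after CellTiter-Glo addition to wells already read for beta-lactamase. Prior treatment: compound plus CDCA (50 uM final), 16 h, 37 C, HEK 293T FXR-bla cells.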

[8] = target: Vitamin D3 receptor (Homo sapiens) (UniProt P11473); assay: qHTS assay to identify small molecule agonists of the vitamin D receptor (VDR) signaling pathway (AID 743222; calls by dose curve)
In short: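 Agonist mode, beta-lactamase reporter: fluorescence from LiveBLAzer B/G FRET substrate (2 h, room temperature) read after 16 h compound treatment at 37 C of VDR-bla cells, which were pre-incubated 4 h after seeding.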

[9] = target: Vitamin D3 receptor (Homo sapiens) (UniProt P11473); assay: qHTS assay to identify small molecule antagonists of the vitamin D receptor (VDR) signaling pathway (AID 743223; active = well fitted inhibition curve with a large enough effect in the signal ratio in the repeat runs, not every such curve was filed as active; the % refers to the signal ratio)
In short: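 Inhibition of agonist-driven VDR signalling is scored in VDR-bla cells: 3 nM final 1alpha,25-dihydroxyvitamin D3 plus compound, 16 h at 37C, then beta-lactamase detection by FRET substrate fluorescence after 2 h.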

[10] = qHTS assay to identify small molecule agonists of the vitamin D receptor (VDR) signaling pathway - cell viability counter screen (AID 743224); note: series mostly up to about 63 µM; nearly all actives have a fitted effect of over 50% in size
In short: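 Counter screen run in the same wells as the VDR-bla reporter assay: CellTiter-Glo luminescence, 30 min at room temperature, after 16 h compound treatment at 37C of cells pre-plated for 4 h.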

[11] = qHTS assay to identify small molecule agonists of the endoplasmic reticulum stress response signaling pathway (AID 1159516; active = well fitted activation curve with a large enough effect in the signal ratio in the repeat runs, not every such curve was filed as active; the % refers to the signal ratio)
In short: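 Ratiometric FRET readout (405 nm excitation; 460 and 530 nm emission) of a beta-lactamase gene driven by the ER stress response element, after 2 hr substrate loading. HeLa ESRE-bla cells were seeded overnight and treated with compounds for only 5 hr at 37 C.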

[12] = qHTS assay to identify small molecule agonists of the endoplasmic reticulum stress response signaling pathway - cell viability counter screen (AID 1159517; calls by dose curve; note: series mostly up to about 61 µM; nearly all actives have a fitted effect of over 50% in size)
In short: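 Cytotoxicity of test compounds toward ESRE-bla HeLa cells was assessed after 5 hr exposure. The luminescent CellTiter-Glo signal was measured 30 min after reagent addition.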

[13] = qHTS assay to identify small molecule antagonists of the retinoid-related orphan receptor gamma (ROR-gamma) signaling pathway - cell viability counter screen (AID 1159520); note: nearly all actives have a fitted effect of over 50% in size
In short: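 Tet-on ROR gamma CHO cells (1,000/well) were plated 4 hr, given compounds in DMSO for 2 hr at 37 C, then induced with 1 uM final doxycycline for 16 hr. Viability was read as ATP by CellTiter-Glo luminescence after 30 min.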

[14] = target: Nuclear receptor ROR-gamma (Homo sapiens) (UniProt P51449); assay: qHTS assay to identify small molecule antagonists of the retinoid-related orphan receptor gamma (ROR-gamma) signaling pathway (AID 1159521)
In short: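 Test compounds were applied to Tet-on RORγ CHO cells 2 h ahead of doxycycline hyclate (1 uM final). Luciferase reporter activity was quantified by luminescence after 16 h at 37 C and 5% CO2.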

[15] = qHTS assay to identify small molecule agonists of the AP-1 signaling pathway - cell viability counter screen (AID 1159525; calls by dose curve; note: nearly all actives have a fitted effect of over 55% in size)
In short: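 Each titration point was normalised to DMSO and tetra n-octyl ammonium bromide controls. The read was Cell Titer Glo luminescence after 30 min at RT, following 5 h compound exposure of ME-180 AP-1-bla cells at 37 °C.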

[16] = qHTS assay to identify small molecule agonists of the AP-1 signaling pathway (AID 1159526; calls by dose curve)
[17] = target: Retinoic acid receptor RXR-alpha (Homo sapiens) (UniProt P19793); assay: qHTS assay to identify small molecule agonists of the RXR signaling pathway (AID 1159527; calls by dose curve; note: nearly all actives have a fitted effect of over 35% in size)
In short: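 Using 9-cis retinoic acid as the reference agonist, chemicals were tested in HEK 293T cells […] for 16 hr; substrate loading lasted 2 hr at room temperature.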

[18] = qHTS assay to identify small molecule antagonists of the vitamin D receptor (VDR) signaling pathway - cell viability counter screen (AID 743225); note: nearly all actives have a fitted effect of over 50% in size
In short: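 Compounds were pinned onto VDR-bla HEK 293T cells together with 1-alpha,25-dihydroxyvitamin D3 at 3 nM final. After 16 h at 37C and 5% CO2 plus the reporter readout, cell viability was measured by CellTiter-Glo luminescence (30 min, room temperature).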

[19] = target: Peroxisome proliferator-activated receptor delta (Homo sapiens) (UniProt Q03181); assay: qHTS assay to identify small molecule antagonists of the peroxisome proliferator-activated receptor delta (PPARd) signaling pathway (AID 743215; active = well fitted inhibition curve with a large enough effect in the signal ratio in the repeat runs, not every such curve was filed as active; the % refers to the signal ratio;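 note: cells stimulated with agonist L165041 at 300 nM final during compound exposure; series mostly up to about 62 µM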)
In short: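 Agonist L165041 (300 nM final) added with compound to PPARd-bla HEK293H UAS-bla reporter cells; 17 h incubation at 37 C. Read-out: LiveBLAzer FRET substrate, 2 h at room temperature, fluorescence intensity.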

Measured: Potency

Retinoic acid receptor RXR-alpha (Homo sapiens), sequence (P19793 whole entry, looked up): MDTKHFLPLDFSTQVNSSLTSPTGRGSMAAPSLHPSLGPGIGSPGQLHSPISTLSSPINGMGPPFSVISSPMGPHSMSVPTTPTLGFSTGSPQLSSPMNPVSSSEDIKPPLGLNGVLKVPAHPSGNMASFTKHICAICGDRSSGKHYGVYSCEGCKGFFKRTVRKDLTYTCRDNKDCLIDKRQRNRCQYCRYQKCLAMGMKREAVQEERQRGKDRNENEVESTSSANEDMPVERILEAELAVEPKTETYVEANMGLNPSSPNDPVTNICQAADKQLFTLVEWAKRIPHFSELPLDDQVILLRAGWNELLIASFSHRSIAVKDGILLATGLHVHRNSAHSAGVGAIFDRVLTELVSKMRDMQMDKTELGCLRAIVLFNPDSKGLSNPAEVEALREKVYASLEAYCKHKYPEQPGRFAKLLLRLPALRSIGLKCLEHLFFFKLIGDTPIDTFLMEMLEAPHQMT
Bile acid receptor (Homo sapiens), sequence (Q96RI1 whole entry, looked up): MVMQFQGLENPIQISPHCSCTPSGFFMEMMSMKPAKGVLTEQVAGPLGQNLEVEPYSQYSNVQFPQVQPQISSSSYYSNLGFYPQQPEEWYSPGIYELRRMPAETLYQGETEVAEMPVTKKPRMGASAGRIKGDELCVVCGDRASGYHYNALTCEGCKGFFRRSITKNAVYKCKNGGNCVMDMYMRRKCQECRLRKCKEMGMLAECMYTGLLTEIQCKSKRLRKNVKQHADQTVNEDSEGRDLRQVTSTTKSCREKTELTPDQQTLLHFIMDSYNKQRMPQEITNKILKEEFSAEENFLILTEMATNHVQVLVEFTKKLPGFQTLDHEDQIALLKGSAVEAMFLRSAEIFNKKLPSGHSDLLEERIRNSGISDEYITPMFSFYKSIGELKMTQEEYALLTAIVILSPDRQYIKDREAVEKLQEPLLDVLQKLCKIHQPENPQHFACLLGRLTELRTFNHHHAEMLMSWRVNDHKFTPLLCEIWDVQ
Vitamin D3 receptor (Homo sapiens), sequence (P11473 whole entry, looked up): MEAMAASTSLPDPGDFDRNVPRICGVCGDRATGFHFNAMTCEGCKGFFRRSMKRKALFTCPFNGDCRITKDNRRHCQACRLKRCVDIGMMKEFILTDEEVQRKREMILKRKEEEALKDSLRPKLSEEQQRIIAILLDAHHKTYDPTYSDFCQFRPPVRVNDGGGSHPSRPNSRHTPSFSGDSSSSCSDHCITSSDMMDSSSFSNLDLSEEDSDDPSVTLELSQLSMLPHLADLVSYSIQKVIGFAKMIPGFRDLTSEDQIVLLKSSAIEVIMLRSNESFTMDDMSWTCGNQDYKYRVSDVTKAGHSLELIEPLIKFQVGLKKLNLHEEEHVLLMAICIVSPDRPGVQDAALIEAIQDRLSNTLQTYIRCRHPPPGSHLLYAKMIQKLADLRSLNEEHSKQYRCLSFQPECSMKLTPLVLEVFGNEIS
Peroxisome proliferator-activated receptor delta (Homo sapiens), sequence (Q03181 whole entry, looked up): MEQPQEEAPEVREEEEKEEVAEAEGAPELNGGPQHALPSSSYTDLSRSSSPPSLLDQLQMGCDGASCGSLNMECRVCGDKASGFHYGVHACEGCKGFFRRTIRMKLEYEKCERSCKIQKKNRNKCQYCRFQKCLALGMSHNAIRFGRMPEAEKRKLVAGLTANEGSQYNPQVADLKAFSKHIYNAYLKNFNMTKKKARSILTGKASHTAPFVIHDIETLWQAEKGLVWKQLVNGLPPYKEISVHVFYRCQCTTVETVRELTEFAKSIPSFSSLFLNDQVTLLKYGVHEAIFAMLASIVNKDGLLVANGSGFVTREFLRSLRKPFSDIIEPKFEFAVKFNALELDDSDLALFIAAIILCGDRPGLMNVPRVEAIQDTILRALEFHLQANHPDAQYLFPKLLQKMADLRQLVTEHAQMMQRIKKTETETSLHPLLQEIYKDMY

COCc1cnc(C2=NC(C)(C(C)C)C(=O)N2)c(C(=O)O)c1 (stereo not given)
not listed: [18] | [19]
inactive: all other assays above

CCc1cnc(C2=NC(C)(C(C)C)C(=O)N2)c(C(=O)O)c1 (stereo not given)
not listed: [1] | [4] | [6] | [12] | [19]
inactive: all other assays above

CCCCCl
not listed: [7] | [9] | [15]
inactive: all other assays above

CCOP(=S)(OCC)SCSc1cc(Cl)ccc1Cl
not listed: [4] | [6] | [9] | [14] | [15] | [17] | [18]
inactive: all other assays above

CN(C1CCCCC1)C1CCCCC1
not listed: [4] | [6] | [14] | [15]
inactive: all other assays above

OCC1CO1 (stereo not given)
not listed: [1] | [19]
inactive: all other assays above

CCCC[N+](CCCC)(CCCC)CCCC
not listed: [4] | [5] | [6] | [9] | [17] | [18] | [19]
inactive: all other assays above

FC(F)OC(F)(F)C(F)Cl (stereo not given)
not listed: [4] | [6]
inactive: all other assays above
